# Assay results from PubChem BioAssay (Tox21).
# Results filed as inconclusive are left out. Entries that show only a call come without a potency. Activity calls are given as the source filed them. Unless noted, the call rests on the fitted dose curve.
# System: not listed separately
# Experiment: qHTS assay to identify small molecule antagonists of the estrogen related receptor signaling pathway with the pleiotropic PPARgamma coactivator (PGC) from Tox21 10K library (AID 1224841; call rule not given here; further: actives are mostly falling curves and most rising ones were filed inactive; nearly all actives have a fitted effect of over 50% in size)
# Settings: PGC/ERR reporter cell line, ONE-Glo luciferase, 18 h; series mostly up to 92.4 µM
# How it was run: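 One-Glo luminescence, measured after half an hour at room temperature, quantified reporter output of PGC/ERR cells. These had been plated at 2,000 per well, incubated 6 h, dosed with compounds in DMSO, then kept 18 h at 37 C.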
# Potency means the concentration at half of the fitted maximal effect.
row,SMILES,Potency
1,CCOc1ccc(N)c([N+](=O)[O-])c1,inactive
2,CN1CCC(=C2c3ccccc3Sc3ccccc32)CC1,inactive
3,CCc1c(C(=O)NN2CCCCC2)nn(-c2ccc(Cl)cc2Cl)c1-c1ccc(Br)cc1,4.86 µM (active)
4,Cc1c(N)cccc1[N+](=O)[O-],inactive
5,CCCCCCCCCCCCCCOS(=O)(=O)O,inactive
6,CCCCCCCCCCCCCCCCOS(=O)(=O)O,inactive
7,CC(C)OC(=O)C(C)N(C(=O)c1ccccc1)c1ccc(F)c(Cl)c1 (stereo not given),21.7 µM (active)
8,CCCCC(CC)CN1C(=O)C2C3C=CC(C3)C2C1=O (stereo not given),inactive
9,C=CC(=O)OCCOc1ccccc1,inactive
10,CCCOC(C(=O)OC1CCN(C)CC1)(c1ccccc1)c1ccccc1,inactive
11,COc1cc2nc(N(C)CCCNC(=O)C3CCCO3)nc(N)c2cc1OC (stereo not given),15 µM (active)
12,Cn1c(=O)cc(Oc2ccc(F)cc2F)c2cnc(NCC(C)(C)O)nc21,34.4 µM (active)
13,CN1CCC(N(Cc2cccs2)c2ccccc2)CC1,inactive
14,CN(C)CCCN1c2ccccc2Sc2ccccc21,inactive
15,CN(C)c1ccc(C(c2ccccc2)c2ccc(N(C)C)cc2)cc1,27.3 µM (active)
16,COc1ccc(C(=O)c2ccc(OC)cc2O)c(O)c1,inactive

# System: not listed separately
# Experiment: qHTS assay to identify small molecule agonists of the estrogen related receptor signaling pathway with the pleiotropic PPARgamma coactivator (PGC) from Tox21 10K library (AID 1224842; active means well fitted activation curve with a large enough effect in the repeat runs; further: nearly all actives have a fitted effect of over 15% in size)
# Settings: PGC/ERR reporter cell line, luciferase ONE-Glo, 18 h; series mostly up to 92.4 µM
# How it was run: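 PGC/ERR reporter cells (NTP line) were seeded 2,000 per well, rested 6 h at 37 C/5% CO2, then pin-dosed with compounds in DMSO for 18 h at 37 C; luciferase read by One-Glo luminescence after 30 min at room temperature.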
row,SMILES,Potency
1,CCOc1ccc(N)c([N+](=O)[O-])c1,inactive
2,COc1ccc(C(=O)Nc2nc3ccccc3c(NCc3ccccc3)c2C#N)cc1,inactive
3,CCCCC/C=C\C/C=C\CCCCCCCC(=O)NC(C)c1ccccc1 (stereo not given),inactive
4,CCCCCCCCCCCCCCOS(=O)(=O)O,inactive
5,CC(C)OC(=O)C(C)N(C(=O)c1ccccc1)c1ccc(F)c(Cl)c1 (stereo not given),inactive
6,CCCCCCCCCCCCCCCCCCOS(=O)(=O)O,inactive
7,C=CC(=O)OCCOc1ccccc1,68.5 µM (active)
8,O=C(Nc1ccccc1)c1ccccc1O,inactive
9,CN(C)C(=O)NC1(c2ccccc2)CCN(CC[C@@]2(c3ccc(F)c(F)c3)CN(C(=O)c3ccccc3)CCO2)CC1,inactive
10,CN1CCC(N(Cc2cccs2)c2ccccc2)CC1,inactive
11,CCOC(=O)NCCOc1ccc(Oc2ccccc2)cc1,inactive
12,CN(C)CCCN1c2ccccc2Sc2ccccc21,inactive
13,CN(C)c1ccc(C(c2ccccc2)c2ccc(N(C)C)cc2)cc1,inactive

# Molecular target: Thyrotropin receptor (Homo sapiens) (UniProt P16473)
# Experiment: qHTS assay to identify small molecule agonists of the thyroid stimulating hormone receptor (TSHR) signaling pathway (AID 1224843); further: nearly all actives have a fitted effect of over 45% in size
# Settings: TSHR-HEK293 cells, cAMP HTRF, agonist mode, 30 min; series mostly up to 92.4 µM
# How it was run: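 Compounds are titrated over 15 concentrations, in triplicate, onto TSHR-HEK293 cells seeded at 800/well. Plates sit 30 min at room temperature before cAMP-d2 and anti-cAMP cryptate are added; signal is read after a further hour.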
# Thyrotropin receptor (Homo sapiens), sequence (P16473 whole entry, looked up): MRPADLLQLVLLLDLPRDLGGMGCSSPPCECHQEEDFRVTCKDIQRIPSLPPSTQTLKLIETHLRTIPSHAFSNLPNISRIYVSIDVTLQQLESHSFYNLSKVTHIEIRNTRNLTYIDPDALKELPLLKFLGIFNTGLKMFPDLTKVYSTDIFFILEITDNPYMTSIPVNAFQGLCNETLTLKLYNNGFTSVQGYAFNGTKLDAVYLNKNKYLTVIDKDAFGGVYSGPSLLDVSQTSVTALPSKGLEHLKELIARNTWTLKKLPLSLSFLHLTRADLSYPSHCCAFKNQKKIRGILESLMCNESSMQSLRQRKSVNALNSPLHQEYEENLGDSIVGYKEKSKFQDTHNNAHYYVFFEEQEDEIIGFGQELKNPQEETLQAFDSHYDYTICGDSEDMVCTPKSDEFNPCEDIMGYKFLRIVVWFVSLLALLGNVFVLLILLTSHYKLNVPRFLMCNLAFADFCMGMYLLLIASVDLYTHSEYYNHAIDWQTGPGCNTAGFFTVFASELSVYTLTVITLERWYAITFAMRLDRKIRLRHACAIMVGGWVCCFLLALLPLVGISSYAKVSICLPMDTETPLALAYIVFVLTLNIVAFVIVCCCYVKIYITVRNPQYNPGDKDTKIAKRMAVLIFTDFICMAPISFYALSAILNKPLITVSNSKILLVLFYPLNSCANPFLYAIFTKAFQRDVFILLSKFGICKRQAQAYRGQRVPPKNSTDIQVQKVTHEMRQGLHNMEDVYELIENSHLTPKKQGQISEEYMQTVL
row,SMILES,Potency
1,CCc1c(C(=O)NN2CCCCC2)nn(-c2ccc(Cl)cc2Cl)c1-c1ccc(Br)cc1,inactive
2,CCCCc1nc2cccnc2n1Cc1ccc(-c2ccccc2-c2nnn[nH]2)cc1,inactive
3,OCCN1CCN(CCCN2c3ccccc3C=Cc3ccccc32)CC1,inactive
4,CC(=O)c1ccc2c(c1)N(CCCN(C)C)c1ccccc1S2,inactive
5,COc1ccc(C(=O)Nc2nc3ccccc3c(NCc3ccccc3)c2C#N)cc1,inactive
6,CCCCC/C=C\C/C=C\CCCCCCCC(=O)NC(C)c1ccccc1 (stereo not given),inactive
7,Cc1c(N)cccc1[N+](=O)[O-],inactive
8,CNCCCN1c2ccccc2CCc2ccccc21,inactive
9,COC(=O)C1=C(C)NC(COC(N)=O)=C(C(=O)OC(C)C)C1c1cccc(Cl)c1Cl (stereo not given),inactive
10,C=CC(=O)OCCOc1ccccc1,inactive
11,CCCOC(C(=O)OC1CCN(C)CC1)(c1ccccc1)c1ccccc1,inactive
12,CCOC(=O)C1=C[C@]2(CC)CCCN3CCc4c(n1c1ccccc41)[C@@H]32,18.8 µM (active)
13,COc1cc2nc(N(C)CCCNC(=O)C3CCCO3)nc(N)c2cc1OC (stereo not given),inactive
14,Clc1ccc(Cn2c(CN3CCCC3)nc3ccccc32)cc1,inactive
15,CCCNCC(O)COc1ccccc1C(=O)CCc1ccccc1 (stereo not given),inactive
16,CN(C)C(=O)NC1(c2ccccc2)CCN(CC[C@@]2(c3ccc(F)c(F)c3)CN(C(=O)c3ccccc3)CCO2)CC1,inactive
17,CCN(CC)CCOC(=O)C(Cc1cccc2ccccc12)CC1CCCO1 (stereo not given),inactive
18,CN(C)c1ccc(C(c2ccccc2)c2ccc(N(C)C)cc2)cc1,inactive
19,COc1ccc(C(=O)c2ccc(OC)cc2O)c(O)c1,inactive
20,CNCCCCOc1ccccc1Cc1ccccc1,inactive

# System: not listed separately
# Experiment: qHTS assay to identify small molecule agonists of the hypoxia (HIF-1) signaling pathway - cell viability counter screen (AID 1224844); further: nearly all actives have a fitted effect of over 50% in size
# Settings: HRE-bla ME-180 viability, CellTiter-Glo luminescence, 17 h; series mostly up to 76.8 µM
# How it was run: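 In this counter screen, HRE-bla ME-180 cell viability after 17 hrs of compound exposure at 37C was read by CellTiter-Glo luminescence, multiplexed with the beta-lactamase reporter measurement.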
row,SMILES,Potency
1,CCOc1ccc(N)c([N+](=O)[O-])c1,inactive
2,CCCCc1nc2cccnc2n1Cc1ccc(-c2ccccc2-c2nnn[nH]2)cc1,inactive
3,OCCN1CCN(CCCN2c3ccccc3C=Cc3ccccc32)CC1,inactive
4,CC(=O)c1ccc2c(c1)N(CCCN(C)C)c1ccccc1S2,inactive
5,CCCCC/C=C\C/C=C\CCCCCCCC(=O)NC(C)c1ccccc1 (stereo not given),inactive
6,Cc1c(N)cccc1[N+](=O)[O-],inactive
7,CCOC(=O)COC(=O)c1cc(Oc2ccc(C(F)(F)F)cc2Cl)ccc1[N+](=O)[O-],inactive
8,CC(C)OC(=O)C(C)N(C(=O)c1ccccc1)c1ccc(F)c(Cl)c1 (stereo not given),inactive
9,CCCCCCCCCCCCCCCCCCOS(=O)(=O)O,38.9 µM (active)
10,CCCCC(CC)CN1C(=O)C2C3C=CC(C3)C2C1=O (stereo not given),inactive
11,COC(=O)C1=C(C)NC(COC(N)=O)=C(C(=O)OC(C)C)C1c1cccc(Cl)c1Cl (stereo not given),inactive
12,Clc1ccc(Cn2c(CN3CCCC3)nc3ccccc32)cc1,inactive
13,Cn1c(=O)cc(Oc2ccc(F)cc2F)c2cnc(NCC(C)(C)O)nc21,inactive
14,O=C(Nc1ccccc1)c1ccccc1O,inactive
15,CCCCC1=NC2(CCCC2)C(=O)N1Cc1ccc(-c2ccccc2-c2nn[nH]n2)cc1,inactive
16,CN1CCC(N(Cc2cccs2)c2ccccc2)CC1,inactive
17,CCOC(=O)NCCOc1ccc(Oc2ccccc2)cc1,inactive
18,CN(C)c1ccc(C(c2ccccc2)c2ccc(N(C)C)cc2)cc1,inactive
19,COc1ccc(C(=O)c2ccc(OC)cc2O)c(O)c1,inactive
20,CNCCCCOc1ccccc1Cc1ccccc1,inactive
21,O=C1OC(CN2CCOCC2)CN1/N=C/c1ccc([N+](=O)[O-])o1 (stereo not given),inactive
